Laboratory results from the supplement of paper PMC6763611.

Tested on: Plasmodium falciparum NF54
Assay: growth inhibition relative to untreated control; higher = more inhibition
Conditions: 72 h
In short: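 Ring-stage P. falciparum NF54 parasites at 1% hematocrit and 1% parasitemia were dispensed at 100 μL/well into dark 96-well half-area plates and given a single dose of test compound at 5 μM or 1 μM for 72 h at 37 °C. Incubation took place in minimal RPMI, either alone or supplemented with the chorismate end-products folate (2.2 μM), pABA (7.3 μM), pHBA (7.3 μM), tyrosine (111 μM), phenylalanine (90 μM) and tryptophan. Growth inhibition was determined with SYBR Green relative to untreated wells, using uninfected erythrocytes for background.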

[1] = 1 µM, MM + chorismate end-products (CM screening medium)
[2] = 5 µM, MM + chorismate end-products (CM screening medium)

CC(C)(C)OC(=O)N1CCN(c2nccc(-c3ccc(-c4ccc(Cl)cc4)s3)n2)CC1 was tested, and the growth inhibition [1] was less than 0%, the growth inhibition (1 µM, minimal medium (MM)) was 2.86% and the growth inhibition [2] was 64.1%. It also gave a growth inhibition (5 µM, minimal medium (MM)) of 11.6%.
Molecule Cc1cc(Cl)ccc1NC(=O)CCc1ccc(S(=O)(=O)NCC(C)C)cc1 has a growth inhibition [1] of 23%, a growth inhibition (1 µM, minimal medium (MM)) of less than 0% and a growth inhibition [2] of 6.82%. For the same molecule, the growth inhibition (5 µM, minimal medium (MM)) was less than 0%.
For c1cc(C2=NCCN2)cc(-c2cc(-c3ccc(C4=NCCN4)cc3)no2)c1, the growth inhibition [1] was 81.6%, the growth inhibition (1 µM, minimal medium (MM)) was 81.6% and the growth inhibition [2] was 97.8%. The growth inhibition (5 µM, minimal medium (MM)) was 89.7%.
NCCCC(N)(C(=O)O)C(F)F (stereo not given) gave a growth inhibition [1] of 14%, a growth inhibition (1 µM, minimal medium (MM)) of less than 0% and a growth inhibition [2] of less than 0%. It also gave a growth inhibition (5 µM, minimal medium (MM)) of less than 0%.
With C[C@H](C(N)=O)N1CCCC[C@H]1c1ccc(OCc2cccc(F)c2)cc1 the growth inhibition [1] was 18.3%, the growth inhibition (1 µM, minimal medium (MM)) was 3.3% and the growth inhibition [2] was less than 0%. For the same molecule, the growth inhibition (5 µM, minimal medium (MM)) was less than 0%.
For CN1CCCC1CCO[C@](C)(c1ccccc1)c1ccc(Cl)cc1 (stereo not given in full), the growth inhibition [1] was 96.4%, the growth inhibition (1 µM, minimal medium (MM)) was 94.5% and the growth inhibition [2] was 98%. The growth inhibition (5 µM, minimal medium (MM)) was 93.3%.
For O=C(Nc1ccc(N2CCNCC2)cc1)c1ccn2ncc(-c3cccc(Cl)c3)c2n1, the growth inhibition [1] was greater than 100%, the growth inhibition (1 µM, minimal medium (MM)) was greater than 100% and the growth inhibition [2] was greater than 100%. It also gave a growth inhibition (5 µM, minimal medium (MM)) of 99.8%.
CCc1nc2ccc(C(=O)NCc3ccc4c(c3)OCO4)cn2c1N(C)Cc1cccs1 was tested, and the growth inhibition [1] was 21.4%, the growth inhibition (1 µM, minimal medium (MM)) was less than 0% and the growth inhibition [2] was less than 0%. It also gave a growth inhibition (5 µM, minimal medium (MM)) of less than 0%.
Work on O=C(Cn1ccnc1[N+](=O)[O-])NCc1ccccc1 yielded a growth inhibition [1] of 20.5%, a growth inhibition (1 µM, minimal medium (MM)) of less than 0% and a growth inhibition [2] of 0.641%. It also gave a growth inhibition (5 µM, minimal medium (MM)) of less than 0%.
Work on N#Cc1nc(-c2ccccc2)oc1S(=O)(=O)c1ccc(Cl)cc1 yielded a growth inhibition [1] of 43.4%, a growth inhibition (1 µM, minimal medium (MM)) of 49.5% and a growth inhibition [2] of 97.9%. It also gave a growth inhibition (5 µM, minimal medium (MM)) of 55%.
Work on Cc1ccccc1CN1CCC(O)(c2ccc(Cl)c(C(F)(F)F)c2)CC1 yielded a growth inhibition [1] of 51.6%, a growth inhibition (1 µM, minimal medium (MM)) of 30% and a growth inhibition [2] of 82.6%. The growth inhibition (5 µM, minimal medium (MM)) was 76.2%.
Work on CCOC(=O)NC(=O)c1ccsc1NC(=O)c1nc2ccccc2s1 yielded a growth inhibition [1] of 36.1%, a growth inhibition (1 µM, minimal medium (MM)) of less than 0% and a growth inhibition [2] of less than 0%. The growth inhibition (5 µM, minimal medium (MM)) was less than 0%.
Cc1nn(C)cc1C(C)Nc1nncc(-c2ccc(C(F)(F)F)cc2)n1 (stereo not given) showed a growth inhibition [1] of 94.7%, a growth inhibition (1 µM, minimal medium (MM)) of 97.4% and a growth inhibition [2] of 99.9%. The growth inhibition (5 µM, minimal medium (MM)) was 91.7%.
COc1cccn2c(C(=O)N3CCCCC3)c(C(F)(F)F)nc12 was tested, and the growth inhibition [1] was 12.4%, the growth inhibition (1 µM, minimal medium (MM)) was 15.1% and the growth inhibition [2] was less than 0%. It also gave a growth inhibition (5 µM, minimal medium (MM)) of less than 0%.
Work on CC(C)n1ncc2c(C(=O)NCC(c3cccs3)N3CCOCC3)cc(-c3ccccc3)nc21 (stereo not given) yielded a growth inhibition [1] of 10%, a growth inhibition (1 µM, minimal medium (MM)) of 9.61% and a growth inhibition [2] of 42.4%. It also gave a growth inhibition (5 µM, minimal medium (MM)) of 14.2%.
